According to PubChem BioAssay AID1159580 (chemical genetic matrix, 2015):
Out of some 5,500 compounds screened, about 2,000 (36%) were called active. Inconclusive results (about 18%) are left out. No stated cut-off is given here; in the data, active means normalized growth mostly below about 0.91 (no sharp cut-off); inconclusive means no clear call, values can overlap the other calls; inactive means mostly above about 0.92. This is one part of the list.

Test: chemical genetic growth profiling, strain panel (AID 1159580);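 further: tested at 20 µM; growth read once vehicle control cultures reached saturation at 30 °C; 1 = growth at the plate median or of vehicle wells; lower values mean less growth of the strain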
Settings: S. cerevisiae deletion strains, growth OD

Measured: normalized growth

Cc1nnsc1C(=O)Nc1cc(C(F)(F)F)cc(C(F)(F)F)c1
inactive: locus YAR019C, strain CDC15, active compounds read low 0.956 | locus YBL105C, strain PKC1, active compounds read low 0.957 | locus YBR135W, strain CKS1, active compounds read low 0.953 | locus YBR136W, strain MEC1, active compounds read low 0.958 | locus YBR160W, strain CDC28, active compounds read low 0.962 | locus YDL017W, strain CDC7, active compounds read low 0.958 | locus YDL028C, strain MPS1, active compounds read low 0.959 | locus YDL101C, strain DUN1, active compounds read low 0.964 | locus YDL108W, strain KIN28, active compounds read low 0.958 | locus YDL132W, strain cdc53, active compounds read low 0.95 | locus YDL214C, strain PRR2, active compounds read low 0.987 | locus YDR052C, strain DBF4, active compounds read low 0.966 | locus YDR054C, strain cdc34, active compounds read low 0.951 | locus YDR226W, strain ADK1, active compounds read low 0.955 | locus YDR477W, strain SNF1, active compounds read low 0.995 | locus YER123W, strain YCK3, active compounds read low 1 | locus YER133W, strain GLC7, active compounds read low 1.01 | locus YFL009W, strain cdc4, active compounds read low 0.948 | locus YFL029C, strain CAK1, active compounds read low 0.958 | locus YFR003C, strain YPI1, active compounds read low 0.955 | locus YFR019W, strain FAB1, active compounds read low 0.987 | locus YFR028C, strain CDC14, active compounds read low 0.964 | locus YGR040W, strain KSS1, active compounds read low 1 | locus YGR052W, strain FMP48, active compounds read low 1.02 | locus YGR092W, strain DBF2, active compounds read low 0.974 | locus YHR030C, strain SLT2, active compounds read low 1 | locus YHR079C, strain IRE1, active compounds read low 0.908 | locus YHR082C, strain KSP1, active compounds read low 1.07 | locus YHR205W, strain SCH9, active compounds read low 0.846 | locus YIL147C, strain SLN1, active compounds read low 0.957 | locus YJL095W, strain BCK1, active compounds read low 0.946 | locus YJL128C, strain PBS2, active compounds read low 0.957 | locus YJL157C, strain FAR1, active compounds read low 1.01 | locus YJR016C, strain ILV3, active compounds read low 0.956 | locus YJR066W, strain TOR1 (second series), active compounds read low 0.976 | locus YJR066W, strain TOR1, active compounds read low 1.1 | locus YKL048C, strain ELM1, active compounds read low 0.993 | locus YKL067W, strain YNK1, active compounds read low 0.977 | locus YKL101W, strain HSL1, active compounds read low 0.961 | locus YKL193C, strain SDS22, active compounds read low 0.947 | locus YKL203C, strain TOR2, active compounds read low 1.06 | locus YLR113W, strain HOG1, active compounds read low 0.961 | locus YLR133W, strain CKI1, active compounds read low 0.991 | locus YLR403W, strain SFP1, active compounds read low 0.941 | locus YML070W, strain DAK1, active compounds read low 0.997 | locus YMR001C, strain CDC5, active compounds read low 0.962 | locus YMR205C, strain PFK2 (second series), active compounds read low 0.984 | locus YMR277W, strain FCP1, active compounds read low 0.951 | locus YNL006W, strain LST8, active compounds read low 0.964 | locus YNL020C, strain ARK1, active compounds read low 0.985 | locus YNL161W, strain CBK1, active compounds read low 0.957 | locus YNL183C, strain NPR1, active compounds read low 1.05 | locus YNL207W, strain RIO2, active compounds read low 0.954 | locus YNL222W, strain SSU72, active compounds read low 0.961 | locus YNL307C, strain MCK1 (second series), active compounds read low 0.992 | locus YOL078W, strain AVO1, active compounds read low 0.951 | locus YOL136C, strain PFK27, active compounds read low 0.985 | locus YOR061W, strain CKA2, active compounds read low 0.996 | locus YOR119C, strain RIO1, active compounds read low 1.05 | locus YOR231W, strain MKK1, active compounds read low 1.03 | locus YOR329C, strain SCD5, active compounds read low 0.966 | locus YPL031C, strain PHO85, active compounds read low 1 | locus YPL153C, strain RAD53, active compounds read low 0.989 | locus YPL204W, strain HRR25, active compounds read low 0.99 | locus YPL209C, strain IPL1, active compounds read low 0.961 | locus YPL256C, strain CLN2, active compounds read low 0.864 | locus YPR025C, strain CCL1, active compounds read low 0.967 | locus YPR106W, strain ISR1, active compounds read low 0.948 | locus YPR111W, strain DBF20, active compounds read low 0.943 | strain NNK1, active compounds read low 0.925 | strain TSCII, active compounds read low 0.954
